The chains are these.
B1: VH:VL chains; a variant is named by its letters at X, in order (parent)
chain 1: QVQLVQSGAEVKKPGASVKVSCKASGYTFTDYXMHWVRQAPGQGLEWMGXVNPNXXXTTYNQKFEGRVTMTTDTSTSTAYMELRSLRSDDTAVYYCARXNXLDXWGQGTTVTVSS
chain 2: DIQMTQSPSSLSASVGDRVTITCSVSSSVSSIYLHWYQQKPGKAPKLLIYSTSNLASGVPSRFSGSGSGTDFTLTISSLQPEDFATYYCQVYSGYPLTFGGGTKVEIK

Some of the results follow. The true hit rate is not given.

Variants of B1 are the subject of this assay. Nature of the assay: yeast display scFab, FACS + sequencing. Particulars: with MET. In outline:
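Antigen binding was called positive for sequences present in both antigen-positive samples and negative for those present only in the input. These calls came from deep sequencing, in two replicates, of round-3 sorted and input populations from a heavy-chain CDR mutant scFab yeast surface library. The library was first enriched twice magnetically on HGFR-Fc-coated Protein A beads and then by FACS, gating the top 50% antigen-positive cells after 3 h labelling at room temperature with 1 nM HGFR-Fc plus anti-Myc in PBSB with 1% milk.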
For the variant YKGKGVGV, the antigen binding call is recorded as “binds”.
As for YRGKGVGV, the antigen binding call is “no binding”.
The same measure for SKEGGVGV: “no binding”.
In the case of DKGRSVGV, the antigen binding call is reported as “no binding”.
With YKGRGVGV, the antigen binding call is given as “binds”.
Regarding YKGRGVVV, the antigen binding call is given as “binds”.
Consider YKERDVGV, for which the antigen binding call is reported as “no binding”.
Turning to AARADDGS, the antigen binding call is “no binding”.
For the variant SAAGGDGV chain 1 L45S, the antigen binding call is listed as “no binding”.
FGRGGVGD: the antigen binding call is recorded as “no binding”.
As for FRRGGAVD, the antigen binding call is given as “binds”.
FRRGGSVD: the antigen binding call is “binds”.
Regarding FRERGAGD, the antigen binding call is on record as “binds”.
As to FRERGAGY, the antigen binding call is given as “no binding”.
Turning to FRRGGAGD, the antigen binding call is recorded as “binds”.
In the case of FTETGAGD, the antigen binding call is given as “no binding”.
For the variant FTEEGAGD, the antigen binding call is listed as “no binding”.
VATGDFGV: the antigen binding call is recorded as “no binding”.
For YKTGGALY, the antigen binding call is recorded as “binds”.
YKAGGALY: the antigen binding call was “binds”.
Consider VKTGGDVY, for which the antigen binding call is “no binding”.
Take YKKTGDLY: the antigen binding call is reported as “no binding”.
Consider YETETALY, for which the antigen binding call is listed as “no binding”.
Take SKGENALY: the antigen binding call is given as “no binding”.
Regarding AARADDAV, the antigen binding call is reported as “no binding”.
For the variant YRTGGSGD, the antigen binding call was “binds”.
Consider DREEGSGD, for which the antigen binding call is “no binding”.
For YRTGDSGD, the antigen binding call was “binds”.
As for DATGGAGD, the antigen binding call is “no binding”.
Take SETGGAGD: the antigen binding call is reported as “no binding”.
Regarding FATGGSGD, the antigen binding call is recorded as “no binding”.
With YRTGGAWD, the antigen binding call is on record as “binds”.
Regarding YRTGGAGD, the antigen binding call was “binds”.
Turning to FTRTNFLS, the antigen binding call is “no binding”.
Take VKEKGDVA: the antigen binding call is reported as “no binding”.
Regarding YAARGSAA, the antigen binding call was “no binding”.
Take YKRRGSAA: the antigen binding call was “binds”.
On to YKARGSAA, for which the antigen binding call was “binds”.
With YRAKGSAA, the antigen binding call was “binds”.
On to YRGRSSAA, for which the antigen binding call was “binds”.
Under YTRAGSAA stands “no binding”; under DAKTDDGV, “no binding”.
The same measure for DKEGGDGY: “no binding”.
On to YGATSSLA, for which the antigen binding call is given as “no binding”.
Consider YREKGSAA, for which the antigen binding call is given as “binds”.
In the case of YGGGGVAA, the antigen binding call is listed as “no binding”.
YRARSSAA: the antigen binding call was “binds”.
The same measure for YTGRGSAA: “binds”; for AREKGSAA: “no binding”; for YGAAGSAA: “binds”.
The same measure for YTKRGSAA: “no binding”.
Regarding AAEGGYAV, the antigen binding call is recorded as “no binding”.
Under VKGASDWA stands “no binding”; under VTTKSDSA, “no binding”; under VTTKSDGA, “no binding”.
For YRARGSLA, the antigen binding call is given as “binds”.
With YTARGSAA, the antigen binding call is recorded as “binds”.
The same measure for YRARGSAA: “binds”; for YREKGAAA: “binds”; for DTRGADAV: “no binding”.
For DEGAGDGF, the antigen binding call was “no binding”.
As for YKTRGSAA, the antigen binding call is given as “binds”.
The same measure for YKTRGFGA: “no binding”; for YRARSSLA: “binds”; for FAARAFGV: “no binding”.
On to SEEASDGA, for which the antigen binding call is “no binding”.
Turning to YRAGGVVA, the antigen binding call was “binds”.
Under YRAGGSVA stands “binds”.
Under YRKGGFVA stands “no binding”.
Turning to YRAGGYVA, the antigen binding call is “binds”.
With YREGGFVA, the antigen binding call was “no binding”.
In the case of YRAGGFVA, the antigen binding call is “binds”.
In the case of DTGTGSSA, the antigen binding call is “no binding”.
Consider STTKSDGV, for which the antigen binding call is recorded as “no binding”.
As to VAGTGDWA, the antigen binding call is recorded as “no binding”.
Take YKEEDSLD: the antigen binding call is “no binding”.
For the variant YKGKGALD, the antigen binding call is recorded as “binds”.
Regarding FKGKGVGD, the antigen binding call is “no binding”.
Under YKGAGALD stands “no binding”; under FKGKGAGD, “binds”.
The same measure for YKKGGSLD: “binds”; for YKGGGALD: “binds”; for DTTGSASD: “no binding”.
As for VAGGDDWV, the antigen binding call is “no binding”.
On to FKGRGALA, for which the antigen binding call is “binds”.
Take FKGKGALD: the antigen binding call is on record as “binds”.
For YKGKGSLD, the antigen binding call is on record as “binds”.
Turning to YRAGASAV, the antigen binding call is “binds”.
Under YRARSSAD stands “binds”; under YAGEASAV, “no binding”; under YAEESSAD, “no binding”.
Regarding YRGAASAV, the antigen binding call is “binds”.
In the case of YRAGSSAD, the antigen binding call is recorded as “binds”.
As to VRAGADSV, the antigen binding call was “no binding”.
The same measure for DAGEASAV: “no binding”; for VRAGADAV: “no binding”; for SEARSSAD: “no binding”.
DAGTAFSS: the antigen binding call was “no binding”.
In the case of VEREADWF, the antigen binding call was “no binding”.
With YRAGASAD, the antigen binding call is “binds”.
On to FREKDSAD, for which the antigen binding call is “no binding”.
On to YREKDSAD, for which the antigen binding call is given as “binds”.
Turning to YRARGSAD, the antigen binding call is “binds”.
For YAEKDAGD, the antigen binding call was “no binding”.
In the case of YRAKGSAD, the antigen binding call was “binds”.
As for DTEEGDVA, the antigen binding call is “no binding”.

Values taken from the emibetuzumab library of Makowski et al. (2022).
